# Laboratory results: ChEMBL document CHEMBL4513216, “Probing the Open Global Health Chemical Diversity Library for Multistage-Active Starting Points for Next-Generation Antimalarials” (ACS Infect Dis, 2020)
# In all, about 68,000 compounds went through this assay and about 2,700 (4%) showed an effect of 50% or more. Only a selection was taken, and strong results are over-represented in it overall.
# Tested on: Plasmodium berghei
# Test: Screen against P. berghei liver stage (PbLuc), transformed with Luciferase, at 2uM
# Format: functional, HepG2
# Conditions: tested at 2 uM
row,Compound,INHIBITION [%]
1,NC(=O)CN1CCC(C(=O)NCCc2nc(-c3ccccc3)cs2)CC1,-13.72
2,CC(CS(C)(=O)=O)NCc1cc(Cl)ccc1F (stereo not drawn),50.53
3,Cc1ccc(CNC(=O)NC(C)Cn2cccn2)cn1 (stereo not drawn),49.01
4,Cc1nc(N2C[C@H]3CC[C@@H](C2)N3)nc2cc(S(C)(=O)=O)ccc12,77.42
5,COCC(C)(O)CNC(=O)c1cc(-c2cc(OC)ccc2OC)nn1C (stereo not drawn),10.91
6,CC(CC(=O)NS(=O)(=O)c1ccc2c(c1)OCCO2)c1ccc(F)cc1 (stereo not drawn),61.3
7,O=C(CC1CCCO1)NCc1ccccc1Cn1cncn1 (stereo not drawn),8.37
8,COC(=O)CNC(=O)c1scnc1C,-7.24
9,CN(C)c1ccc(C(CNS(=O)(=O)c2cccs2)N2CCCC2)cc1 (stereo not drawn),14.19
10,OCC(O)CN1CCc2onc(-c3ccc(C(F)(F)F)cc3)c2C1 (stereo not drawn),-83.25
11,Cc1cnc(C(C)(C)NC(=O)NCc2ccc(C#N)cc2F)s1,16.79
12,CNC(=O)CCS(=O)(=O)Cc1cc(Cl)c2c(c1)OCCCO2,19
13,CC(=O)Nc1ccc2c(c1)CN(C(=O)c1ccco1)CC2,33.08
14,CCc1ncc(C(=O)NCCNC(=O)Cc2ccc(F)cc2)s1,61.99
15,CCN(Cc1cnn(C)c1)C[C@H]1CC[C@@H](Cc2ccc(C)nc2)O1,55.84
16,Cc1cccc(C)c1OCCNC(=O)NC(C)c1nncn1C (stereo not drawn),64.53
17,Cn1cc(NS(=O)(=O)c2ccc(C(F)(F)F)cc2)ccc1=O,21.83
18,CCc1nc(NC(=O)NCCc2cccc(C)n2)nn1C,21.14
19,CC(=O)Nc1ccc2nc(-c3nccn3C[C@@H]3CCCO3)ccc2c1,25.13
20,CC(C)O[C@@H]1CC[C@H]2[C@H]1OCCN2C(=O)c1nn(C)c2ccccc12,-13.37
21,CC(C)CN1CCCC1c1ccc(C(=O)Nc2cn(C)nn2)s1 (stereo not drawn),-28.11
22,O=c1oc(-c2cccs2)nn1CC(O)c1ccccc1F (stereo not drawn),34.89
23,O=C(Nc1cnc2n1CCCC2)c1cccc(NC(=O)C2CCCC2)c1,22
24,Cc1ccc2nc(C(=O)N(C)[C@@H]3CC[C@@H](N4CCCC4)[C@@H]3O)cn2c1,-18.64
25,Cc1ccc(OCCC(=O)N2CCC(c3nncn3C)CC2)c(C)c1,7.74
26,CCOc1cc(CN[C@@H]2COC[C@H]2Cc2cc(C)no2)ccc1O,33.64
27,O=S(=O)(NC1CCC12CCN(CC1CC1)CC2)c1ccccc1 (stereo not drawn),-3.36

row,Compound,INHIBITION [%]
1,CCCN1CCN(S(=O)(=O)c2ccccc2OC)[C@H]2CS(=O)(=O)C[C@H]21,52.45
2,CN(C)CCNC(=O)c1cc(-c2cnc(N(C)C)nc2)cn1CC1CC1,8.88
3,Cc1ocnc1C(=O)N1CCN(CCOc2ccccc2)CC1,41.86
4,COC(=O)C1CCCN1C(=O)c1ccc(Br)cc1F (stereo not drawn),61.96
5,O=C(NC[C@H]1C[C@@H]2CN(C(=O)c3ccno3)C[C@@H]2O1)C1CCC1,55.52
6,COc1cc(CNc2cc(N3CCCC3CO)ncn2)ccn1 (stereo not drawn),21.39
7,O=C(NCc1cc[nH]n1)N1CCN(c2ncccn2)CC1,-23.42
8,NS(=O)(=O)c1cnn(CCC(=O)N(Cc2ccccc2)C2CC2)c1,-102.2
9,O=C(C1CCOC1)N1CCN(Cc2ccc3c(c2)CCO3)CC1 (stereo not drawn),47.87
10,O=C(C1CC1)N1CCN2C[C@@H](CO)[C@H](c3ccccc3)[C@H]2C1,14.45
11,CC(C)c1nc(CCn2cncn2)n(-c2ccc3c(c2)OCCO3)n1,-39.01
12,Cc1nc(C)n(C2CCCN(C(=O)c3csc(C)n3)C2)n1 (stereo not drawn),-47.87
13,Cc1cnc(CNC(=O)[C@@]23CCO[C@@H]2CCN(c2ncccn2)C3)cn1,4.08
14,O=C(N1CCOCC1)[C@@]12CCO[C@@H]1CCN(CC1CCCC1)C2,-55.42
15,Oc1cc(-c2nccs2)nc(C2CCN(Cc3cccs3)CC2)n1,-14.73
16,CCC(C)c1csc(NC(=O)Cc2csc(-c3nnc[nH]3)n2)n1 (stereo not drawn),-5.58
17,Cc1csc(CCCNC(C)CC(=O)Nc2cccc(C)c2C)n1 (stereo not drawn),-77.68
18,CCN1CCC2(COCc3c(C)nc(N4CCOCC4)nc32)C1 (stereo not drawn),-9.91
19,O=C(C1CC1)N1CCC(O)(CN2CCN(c3ccccc3)CC2)C1 (stereo not drawn),0.64
20,CCC(CC)c1cc(CNC(=O)N2CCOCC2CC)on1 (stereo not drawn),-8.83
21,Cc1cnc(C2(C)CCN(Cc3csc(C)n3)CC2)s1,19.47
22,Cc1ccccc1C(=O)N1CCC2(CC1)CC(c1cnn(C)c1)CO2 (stereo not drawn),42.27
23,CN1CCN(C(=O)c2cnn(-c3ccccc3Cl)c2)CC1,-1.02
24,CCC(C)Oc1cc(C(=O)Nc2nnc(C(C)C)[nH]2)ccn1 (stereo not drawn),38.67
25,CCS(=O)(=O)Nc1ccc2[nH]c(C3CCC3)nc2c1,74.44
26,O=C(NCCNc1cnccn1)c1scnc1Cl,-6.71
